Compound activity: PubChem BioAssay, National Center for Advancing Translational Sciences (NCATS)
FLuc modulator: inhibits or activates purified firefly luciferase, miR-21 counter-screen; P08659; purified FLuc, Km substrates, luminescence inhibition; Potency, µM (titrated, usually from 57.5 µM), for inactives: top-dose activity change, negative = inhibition, most hits filed as inhibitors; 6.9% of 360,000 active;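 note: plate controls were vehicle for no effect and reference inhibitor for full effect; nearly all actives have a fitted effect of over 55% in size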
Target sequence (P08659 whole entry, looked up): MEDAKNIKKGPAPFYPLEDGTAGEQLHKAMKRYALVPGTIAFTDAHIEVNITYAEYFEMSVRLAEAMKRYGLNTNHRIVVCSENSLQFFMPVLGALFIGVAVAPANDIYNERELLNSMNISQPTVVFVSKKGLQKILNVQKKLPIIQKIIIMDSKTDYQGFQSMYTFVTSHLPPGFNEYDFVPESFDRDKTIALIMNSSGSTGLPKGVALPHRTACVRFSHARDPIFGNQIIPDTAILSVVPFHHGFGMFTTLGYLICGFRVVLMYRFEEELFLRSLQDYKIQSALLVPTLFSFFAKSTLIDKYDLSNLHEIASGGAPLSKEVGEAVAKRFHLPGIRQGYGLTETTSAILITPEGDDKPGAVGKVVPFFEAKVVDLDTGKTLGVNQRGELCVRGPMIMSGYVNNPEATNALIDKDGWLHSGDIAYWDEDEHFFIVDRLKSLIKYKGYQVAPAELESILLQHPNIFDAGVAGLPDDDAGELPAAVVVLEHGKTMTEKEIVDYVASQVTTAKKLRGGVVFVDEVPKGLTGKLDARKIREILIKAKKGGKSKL
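Purified P. pyralis luciferase, 10 nM final, with Km-level 10 uM D-luciferin and 10 uM ATP in 50 mM Tris acetate pH 7.5, 10 mM Mg acetate, 0.01% Tween-20, 0.05% BSA; 6-point qHTS titration about 60 µM downward; luminescence read.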
SMN2 splice enh: SMN2 splice variant enhancement. HEK293 SMN2-luciferase splicing reporter, luminescence, 30-36 h. Potency, µM (highest dose often 46.1 µM), for inactives: at the top dose activity change, positive = activation, actives largely listed as activators. 2.8% of 210,000 active. AID 1458; note: % of control where 0% means no effect; nearly all actives have a fitted effect of over 55% in size
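HEK293 cells carry an SMN2 […]–luciferase reporter in which exon 7 inclusion puts luciferase in frame. Cells were plated 10-12 h before compound addition, then incubated 30-36 h at 37C. ONE-Glo luminescence was read; sodium butyrate at 4.5 mM final served as control.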
KinaseGlo FLuc: blocks Kinase-Glo luciferase, a counter-screen artifact; Potency, µM (titrated, usually from 38.3 µM), without a hit: at the highest dose activity change, negative = inhibition, usual class: inhibitors; AID 1379; Kinase-Glo luciferase, ATP luminescence, 8 min; 0.28% of 200,000 active; Q27757; note: % is set by controls: 0 for no effect and ±100 for the full control effect; nearly all actives have a fitted effect of over 60% in size
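Light output from Kinase-Glo luciferase with luciferin and 10 uM ATP in 50 mM imidazole pH 7.2, KCl, MgCl2, Tween 20, BSA; compound pin-delivered, 8-min ambient incubation, then luminescence read.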
NPC1 promoter act: activators of NPC1 promoter; Huh7 NPC1 promoter luciferase reporter, 24 h; Potency, µM (titrated, usually from 9.22 µM), without a hit: top-dose activation, usual class: activators; 2.4% of 320,000 active; note: % of control where 0% means no effect; nearly all actives have a fitted effect of over 60% in size
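Luciferase expression driven by the NPC1 promoter was measured in stably transfected Huh7 cells after a 24 h compound incubation, using a luciferase reagent and a luminescence read.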
Rab9 prom act: Rab9 promoter activation; Huh7 Rab9 promoter-luciferase reporter, luminescence, 24 h; Potency, µM (titrated, usually from 9.22 µM), for inactives: at the highest dose activation, negative = inhibition, actives largely listed as activators; 2.8% of 320,000 active; note: % of control where 0% means no effect; nearly all actives have a fitted effect of over 60% in size
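Rab9 promoter-driven luciferase in stably transfected Huh7 cells; 1500 cells/well rested 2 h, exposed to compound in DMSO for 24 h at 37 °C, 5% CO2. Luminescence read 10 min after adding luciferase reagent at ambient temperature.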
ELG1 genotoxic: inducers of genotoxicity in HEK293T ELG1-luciferase cells. 1.3% of 330,000 active. HEK293T ELG1-luciferase reporter, luminescence, 16 h. Potency, µM (titrated, usually from 46 µM), for inactives: at the highest dose activity change, positive = activation, most hits filed as activators; note: % of control where 0% means no effect; nearly all actives have a fitted effect of over 60% in size
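Cells (2,000/well) expressing the ELG1-luciferase fusion are dosed by pin tool and kept 16 hr at 37 °C, 5% CO2. Signal comes from ONE-Glo luciferase reagent after 30 min at room temperature.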
An asterisk follows results filed as active; ? = inconclusive; / = no result given; [ ] = another dose, or the depositor's remark. Rows were chosen to be rich in hits. Some 7.3% of all compounds tested hit in one or more screens of this group. Calls come from the whole dose curve; as a rule, active = well fitted curve in the direction sought with a large enough effect; inconclusive = small, poorly fitted or top-dose-only effect, or another doubt; inactive = no such curve, though single readings can be large; an effect the other way counts as inactive or inconclusive. Potency is the fitted concentration of half-maximal effect.

SMILES	FLuc modulator	SMN2 splice enh	KinaseGlo FLuc	NPC1 promoter act	Rab9 prom act	ELG1 genotoxic
O=C(CCN1C(=O)/C(=C\c2ccccc2)SC1=S)N1CCCCC1	?	/	/	-21%	-21%	-7%
COc1ccc(N2CCN(CCCNC(=O)c3ccc4nc(N5CCCCC5)sc4c3)CC2)cc1	?	0.79µM*	/	/	/	/
CC1Oc2ccccc2C=C1/C=C1/SC(N2CCOCC2)=NC1=O (stereo unspecified)	21µM*	21%	0%	20%	?	12%
Cc1ccc2c(CC(=O)N(Cc3ccc(N(C)C)cc3)Cc3ccco3)coc2c1C	-1%	11%	/	/	/	/
Cc1ccc(NC(=O)CSc2nc3ccc(NC(=O)c4ccco4)cc3s2)cc1	-3%	/	/	/	/	/
CC1CCc2nc(NC(=O)CSc3nc4ccccc4o3)sc2C1 (stereo unspecified)	6.7µM*	-81%	-2%	?	?	6.5µM*
O=C(/C=C/c1ccco1)Nc1cccc(NC(=O)/C=C/c2ccco2)n1	1.7µM*	?	0%	?	3.2µM*	-3%
COc1ccc(C2=C(C)C(=NCCCN3CCN(c4cc(C)ccc4C)CC3)NS2(=O)=O)cc1	-2%	/	/	/	/	/
CCC(C)(C)c1nnc(NC(=O)c2cccc([N+](=O)[O-])c2)s1	19µM*	?	3%	20%	22%	14%
CN1CCN(c2ncc3nc(-c4ccccc4)c(=O)n(-c4ccccc4)c3n2)CC1	/	-8%	1%	/	/	/
CCOC(=O)c1sc(Nc2ccccc2)nc1C	15µM*	3%	-3%	4µM*	4µM*	16µM*
Nc1nc2c(-c3ccc(Br)cc3)nnn2c2ccccc12	0.43µM*	/	/	1µM*	0.63µM*	12µM*
CCCCN1C(=O)c2[nH]nc(-c3ccccc3O)c2C1c1ccc(C(C)(C)C)cc1 (stereo unspecified)	0%	22%	/	/	/	/
COc1ccc(CN(C(=O)Cn2nnc(-c3ccc(C)o3)n2)C(C(=O)NCC2CCCO2)c2ccco2)cc1 (stereo unspecified)	0.19µM*	/	-7%	?	?	?
COc1ccccc1NC(=O)c1csc2c1CCCC2	19µM*	-18%	1%	0%	-1%	0%
CCOc1ccc(-n2c(SCc3ccccc3)nc3c([nH]c4ccccc43)c2=O)cc1	-1%	/	/	/	/	/
CCOc1ccc(-c2cccc(NS(=O)(=O)c3cc([N+](=O)[O-])ccc3Cl)c2)nn1	?	/	/	12%	-3%	1%
CCc1nnc(NS(=O)(=O)c2ccc(N/C=C/C(=O)c3ccc(C)cc3)cc2)s1	24µM*	?	-1%	0%	-6%	0%
COC(=O)COc1ccc2cc(-c3ccccc3)c(=O)oc2c1	12µM*	/	/	0%	-6%	-1%[9.26 µM]
CC1=C(C(=O)Nc2cccnc2)C(c2cccc(Br)c2)n2nc(SCc3ccccc3)nc2N1 (stereo unspecified)	0%	-1%	/	/	/	/
C=CCC(O)(/C=C/c1ccccc1)c1ccccc1 (stereo unspecified)	/	13%	-1%	/	/	/
COc1ccc(C(=O)Nc2nnc(S(=O)(=O)N3CCN(c4ccc(C)cc4)CC3)s2)cc1	-2%	/	/	/	/	/
COCCNc1oc(-c2ccccc2Cl)nc1C#N	19µM*	0%	0%	17%	9%	2%
O=C(ON=C1CCN(S(=O)(=O)c2ccccc2)CC1)c1ccc(F)cc1	-15%	-6%	-3%	-4%	3%	0%
CCOc1ccc2nc(N3CCCC(C(=O)NCCc4ccc(C)cc4)C3)sc2c1 (stereo unspecified)	-18%	13%	/	/	/	/
SMILES	FLuc modulator	SMN2 splice enh	KinaseGlo FLuc	NPC1 promoter act	Rab9 prom act	ELG1 genotoxic
Fc1cc(Br)ccc1COc1ccc(-c2nnco2)cc1	?	/	/	2.5µM*	2.5µM*	?
COc1cccc(-c2nc(CS(=O)(=O)c3ccccc3)no2)c1	12µM*	11µM*	0%	2.8µM*	3.2µM*	?
Cc1ccc(NC(=O)C2CCN(C(=O)c3cnn(-c4ccccc4)c3-n3cccc3)CC2)cc1C	?	-46%	/	/	/	/
COc1ccccc1NC(=O)C1CCN(S(=O)(=O)c2ccc3[nH]c4c(c3c2)CCCCC4)CC1	-5%	/	/	/	/	/
COc1ccccc1NC(=O)COC(=O)C1CCCC1	/	/	/	/	/	2%
COc1ccc(/C=C/C(=O)NCCSCc2ccco2)cc1	17µM*	7%	4%	-1%	-1%	3%
CCCc1nn2c(C)c(-c3ccccc3)nc2s1	1.5µM*	26%	/	/	/	/
CC(=O)c1ccc(NC(=O)N2CCc3ccccc3C2)cc1	?	22µM*	0%	21%	?	24%
Cc1ccc(-c2nc(-c3ccccn3)no2)cc1Cl	0.13µM*	/	11µM*	0.35µM*	0.32µM*	?
O=C(NCc1ccccc1)c1csc2c1CCCCC2	-5%	-15%	?	0%	8%	11%
COc1ccc(NC(=O)C(NC(=O)/C=C\c2ccc3c(c2)OCO3)c2ccc(C)cc2)cc1 (stereo unspecified)	-1%	-10%	/	/	/	/
CCC(=O)N1CCc2cc(CNC(=O)c3ccccc3C)ccc21	3%	/	/	/	/	/
COc1cccc(NC(=O)Nc2ccc3c(c2)OCO3)c1	7.6µM*	/	/	2µM*	1.4µM*	?
COc1cc(Nc2cc(C)nc3ncnn23)cc(OC)c1OC	-1%	14µM*	-1%	-1%	-2%	?
COc1ccc(CCNc2nc3cc(OC)c(OC)cc3c3nc(-c4ccccc4)nn23)cc1OC	-10%	-4%	/	/	/	/
COc1cc(OC)c(NC(=O)CCn2cnc3onc(-c4ccc(F)cc4)c3c2=O)cc1Cl	-8%	/	/	/	/	/
CCc1nnc(NC(=O)c2cccc(NC(=O)C(C)C)c2)s1	?	16µM*	0%	?	?	29%
COc1ccc(NC(=O)C(=O)NCc2ccco2)c(OC)c1	-2%	0%	/	/	/	/
COc1ccc(-c2cc(C(=O)N/N=C/c3cccnc3)c3ccccc3n2)cc1	1.1µM*	/	/	3%	24%	3%
CC(C)=CCCC1(C)C=Cc2c(c(C)cc3c2[nH]c2ccccc23)O1 (stereo unspecified)	/	-9%	-2%	/	/	/
N#CCC(=O)N1CC2(CC(c3cccc(NC(=O)COc4ccc(Cl)cc4)c3)=NO2)C[C@@H]1C(N)=O (stereo partly specified)	15µM*	/	/	-4%	-7%	0%
Cc1cccc(CC(=O)NC2CC(=O)N(c3ccccc3)C2)c1 (stereo unspecified)	0%	/	/	/	/	/
O=C(NCCSCc1ccco1)Nc1ccc(Cl)cc1	11µM*	?	-3%	/	/	/
O=S(=O)(NCCNC/C=C/c1ccc(Br)cc1)c1cccc2cnccc12	/	-77%	-5%	/	/	/
Cc1ccc(-c2csc(NC(=O)/C=C/c3ccco3)c2C(=O)O)cc1	6µM*	11µM*	-13%	3.2µM*	1.8µM*	?
Cc1cc(NC(=O)C(C)Oc2ccc(Cl)cc2Cl)no1 (stereo unspecified)	24µM*	/	/	5%	-2%	10%
Cc1ccc(NC(=O)Cn2cnc3sc(C(=O)O)c(C)c3c2=O)cc1Cl	-18%	1%	/	/	/	/
